Data from PubChem BioAssay (NCI).
About 83,000 compounds went through this panel and 20% of them were active in at least one assay; those are over-represented in the sample as a whole.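 The endpoint reported here, percent growth, reads 100 for growth as untreated, 0 for no net growth and -100 for all cells dead.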 Active and inactive are the calls of the source. The calls were made as follows: active = growth percent below 10; inactive = the rest.

Tests used:
Experiment in all cases: NCI-60 one-dose screen, 48 h (100 = growth as untreated, 0 = no growth, -100 = all killed)
Settings in all cases: 10 µM unless noted
NCI-H23 lung = tested on: NCI-H23 lung
NCI-H226 lung = tested on: NCI-H226 lung
NCI-H322M lung = tested on: NCI-H322M lung
HOP-62 NSCLC = tested on: HOP-62 NSCLC
NCI-H460 lung = tested on: NCI-H460 lung
HOP-92 NSCLC = tested on: HOP-92 NSCLC
NCI-H522 lung = tested on: NCI-H522 lung
A549/ATCC NSCLC = tested on: A549/ATCC NSCLC
786-0 renal = tested on: 786-0 renal
COLO 205 colon = tested on: COLO 205 colon

Measured: growth

Cc1ncc(C(=O)Nc2ccc(CN3CCN(C)CC3)c(C(F)(F)F)c2)cc1C#Cc1cnc(N)c2ncccc12
active: 786-0 renal -71.4% | COLO 205 colon 1.6%
inactive: NCI-H23 lung 38.4% | NCI-H226 lung 42.6% | NCI-H322M lung 30.3% | HOP-62 NSCLC 20.6% | NCI-H460 lung 27.1% | HOP-92 NSCLC 14.7% | NCI-H522 lung 26.2% | A549/ATCC NSCLC 21.2%

CC1=C2[C@@H](CC1)[C@]1(C)O[C@@](C3CCCCC3)(C[C@H]1OC(=O)CO)[C@H]2OC(=O)/C=C/c1ccccc1
inactive: NCI-H23 lung 93.6% | NCI-H226 lung 76.5% | NCI-H322M lung 94.6% | HOP-62 NSCLC 91% | NCI-H460 lung 75.8% | HOP-92 NSCLC 44.3% | NCI-H522 lung 68% | A549/ATCC NSCLC 63.1% | 786-0 renal 55.9% | COLO 205 colon 93.8%

COc1cccc(C(=O)NNc2nc(Cl)nc(Cl)n2)c1
inactive: NCI-H23 lung 99.1% | NCI-H226 lung 105% | NCI-H322M lung 98.5% | HOP-62 NSCLC 104% | NCI-H460 lung 107% | HOP-92 NSCLC 98.3% | NCI-H522 lung 100% | A549/ATCC NSCLC 105% | 786-0 renal 101% | COLO 205 colon 107%

Cc1ccc2c(-c3nnc(N)s3)cc(=O)oc2c1C
inactive: NCI-H23 lung 95.5% | NCI-H226 lung 97.5% | NCI-H322M lung 98.5% | HOP-62 NSCLC 101% | NCI-H460 lung 102% | HOP-92 NSCLC 106% | NCI-H522 lung 102% | A549/ATCC NSCLC 104% | 786-0 renal 92.4% | COLO 205 colon 119%

CCCCNC(=O)Oc1ccc(/C(=C(/C)Cc2ccc(OC)cc2)c2ccc(OCCN3CCCCC3)cc2)cc1
inactive: NCI-H23 lung 81.6% | NCI-H226 lung 90.5% | NCI-H322M lung 92% | HOP-62 NSCLC 84.1% | NCI-H460 lung 33.6% | HOP-92 NSCLC 63.4% | NCI-H522 lung 81.2% | A549/ATCC NSCLC 61% | 786-0 renal 66.7% | COLO 205 colon 34.9%

C=CCn1c(SCC(=O)Nc2ccc(/C(C)=N/O)cc2)nnc1-c1cc(-c2ccc(S(N)(=O)=O)cc2)nc2ccccc12
inactive: NCI-H23 lung 97.3% | NCI-H226 lung 84.1% | NCI-H322M lung 96.7% | HOP-62 NSCLC 84.3% | NCI-H460 lung 91% | HOP-92 NSCLC 72.3% | NCI-H522 lung 68.8% | A549/ATCC NSCLC 110% | 786-0 renal 85.4% | COLO 205 colon 94.2%

Cn1ccc(=O)nc1
inactive: NCI-H23 lung 88.7% | NCI-H226 lung 104% | NCI-H322M lung 82.9% | HOP-62 NSCLC 102% | NCI-H460 lung 38.7% | HOP-92 NSCLC 104% | NCI-H522 lung 49% | A549/ATCC NSCLC 83.2% | 786-0 renal 109% | COLO 205 colon 102%

O=C(Cc1ccccc1)Nc1cccc(N=Cc2ccccc2O)c1
inactive: NCI-H23 lung 107% | NCI-H226 lung 104% | NCI-H322M lung 108% | HOP-62 NSCLC 115% | NCI-H460 lung 107% | HOP-92 NSCLC 88.1% | NCI-H522 lung 91.1% | A549/ATCC NSCLC 99.3% | 786-0 renal 104% | COLO 205 colon 111%

CCOC(=O)c1ccccc1-c1c2ccc(=[N+](C)C)cc-2oc2cc(N(C)C)ccc12
inactive: NCI-H23 lung 93% | NCI-H226 lung 19.5% | NCI-H322M lung 12.6% | NCI-H522 lung 14.2% | A549/ATCC NSCLC 12% | 786-0 renal 20.5%
active: HOP-62 NSCLC 6.81% | NCI-H460 lung 3.9% | HOP-92 NSCLC -19.3% | COLO 205 colon -46.6%

Cn1cc(-c2nn3cc(-c4cccs4)nc3s2)c2cc(F)ccc21
active: NCI-H460 lung 8.02% | NCI-H522 lung 5.4%
inactive: NCI-H23 lung 58% | NCI-H226 lung 67% | NCI-H322M lung 50.1% | HOP-62 NSCLC 28.4% | HOP-92 NSCLC 39.6% | A549/ATCC NSCLC 37.7% | 786-0 renal 49.2% | COLO 205 colon 22%

CC1(C)OB(O)c2cc(-c3nc4ccc5[nH]ncc5c4c4c3CCCC4)ccc21
inactive: NCI-H23 lung 62.8% | NCI-H226 lung 55% | NCI-H322M lung 57% | HOP-62 NSCLC 68.2% | NCI-H460 lung 34.1% | HOP-92 NSCLC 73.9% | NCI-H522 lung 77.9% | A549/ATCC NSCLC 56.4% | 786-0 renal 66.1% | COLO 205 colon 80.9%

COc1ccc(CNc2c3ccccc3nc3ccccc23)c(OC)c1
active: HOP-92 NSCLC -13.6%
inactive: NCI-H23 lung 34.9% | NCI-H226 lung 46.3% | NCI-H322M lung 40% | HOP-62 NSCLC 47.2% | NCI-H460 lung 16.6% | NCI-H522 lung 40.6% | A549/ATCC NSCLC 35.2% | 786-0 renal 39.1% | COLO 205 colon 24.6%

NC(=O)c1c(NC(=O)c2cccs2)sc2c1CCC(=O)C2
inactive: NCI-H23 lung 20.4% | NCI-H226 lung 82.9% | NCI-H322M lung 77.2% | HOP-62 NSCLC 84.6% | NCI-H460 lung 87.5% | HOP-92 NSCLC 36.7% | A549/ATCC NSCLC 84.8% | 786-0 renal 76% | COLO 205 colon 34.2%
active: NCI-H522 lung -0.894%

O=S(=O)(NCCCNc1nccc(-c2c(-c3cccc(F)c3)nc3occn23)n1)c1ccc(F)cc1
inactive: NCI-H23 lung 84.4% | NCI-H226 lung 39.6% | NCI-H322M lung 73.2% | HOP-62 NSCLC 63.7% | NCI-H460 lung 52.7% | HOP-92 NSCLC 61.4% | NCI-H522 lung 38.7% | A549/ATCC NSCLC 31.1% | 786-0 renal 66% | COLO 205 colon 17.7%

O=C(/C=C/c1cccc(Cl)c1Cl)Nc1ncc(Cc2ccccc2Cl)s1
inactive: NCI-H23 lung 79.2% | NCI-H226 lung 67.7% | NCI-H322M lung 78.5% | HOP-62 NSCLC 42.4% | NCI-H460 lung 33.9% | HOP-92 NSCLC 61.6% | NCI-H522 lung 17.5% | A549/ATCC NSCLC 58.2% | 786-0 renal 68.7% | COLO 205 colon 45.4%
